The text below walks through data of PubChem BioAssay (NCATS).

Several values for one entry are separate records, joined by “and”; a condition that tells them apart may be missing. Equal entries are not always repeated. Results filed as inconclusive are left out. A number with no mark means an inactive call. Activity calls are given as the source filed them. The call rests on the fitted dose curve; in most records, active means well fitted inhibition curve with a large enough effect; inconclusive means small, poorly fitted or top-dose-only effect; inactive means flat fitted curve, though single readings scatter.

For experiment [1], the system named is HaCat. In words: Cytotoxic Profiling of Annotated Libraries Using Quantitative High-Throughput Screening (AID 1296008). Further: potency means the concentration at half of the fitted maximal effect. On max response: on the % scale 0 is the no-effect control and ±100 the full control effect. The conditions noted are these: Five cell lines viability, CellTiter-Glo ATP luminescence, 48-72 h; max response: active compounds read low. In short, it runs like this:
(§1)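 Compounds were pin-transferred onto cells and incubated 48 or 72 hr at 37 degree Celsius, 95% humidity. CellTiter-Glo was added, plates sat 10 min at room temperature, then ATP-coupled luminescence was imaged as the viability read-out.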
In general terms: In ATP-based viability assays light output follows the ATP content of the culture.

The subject of experiment [2] is NIH3T3. Described as above. The conditions noted are these: Five cell lines viability, CellTiter-Glo ATP luminescence, 48-72 h; max response: active compounds read low. The procedure, abridged: as §1
The subject of experiment [3] is ICS. In words: qHTS profiling for inhibitors of Plasmodium falciparum proliferation (AID 504749). Further: potency means the concentration at half of the fitted maximal effect. Particulars: P. falciparum in erythrocytes, SYBR Green DNA, 72 h; series mostly up to 28.7 µM. In short, it runs like this: (§2)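 Parasite proliferation within erythrocytes, 72 h exposure. Endpoint: SYBR Green I fluorescence after overnight lysis at room temperature. Controls: 0.29 uM artemisinin, DMSO.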

Experiment [4] relates to N140. The description is as above. Particulars: P. falciparum in erythrocytes, SYBR Green DNA, 72 h; series mostly up to 28.7 µM. The procedure, abridged: as §2
The subject of experiment [5] is P93_24. Described as above. Particulars: P. falciparum in erythrocytes, SYBR Green DNA, 72 h; series mostly up to 28.7 µM. In short, it runs like this:
as §2

The test system of experiment [6] is PAD. Described as above. The conditions noted are these: P. falciparum in erythrocytes, SYBR Green DNA, 72 h; series mostly up to 28.7 µM. In short, it runs like this:
as §2

Experiment [7] concerns PC49. Described as above. The conditions noted are these: P. falciparum in erythrocytes, SYBR Green DNA, 72 h; series mostly up to 28.7 µM. The procedure, abridged: as §2
Experiment [8] deals with TAB165. The experiment is described as above. The conditions noted are these: P. falciparum in erythrocytes, SYBR Green DNA, 72 h; series mostly up to 28.7 µM. The procedure, abridged:
as §2

Experiment [9] concerns KB-3-1. The experiment can be described thus: Cytotoxic Profiling of Annotated Libraries Using Quantitative High-Throughput Screening (AID 1296008). Further: potency means the concentration at half of the fitted maximal effect. On max response: on the % scale 0 is the no-effect control and ±100 the full control effect. Particulars: Five cell lines viability, CellTiter-Glo ATP luminescence, 48-72 h; max response: active compounds read low. In short, it runs like this: as §1
For experiment [10], the system named is HACAT. In words: qHTS assay to identify novel small-molecules to repurpose for Merkel cell carcinoma treatment (AID 1296009). The conditions noted are these: MCC and control cell lines, CellTiter-Glo viability, 72 h; at 44.8 µM (top of the series) unless noted. In short, it runs like this:
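qHTS format: cells treated with library compounds in DMSO across 8 (NPC) or 11 (MIPE) concentrations. Readout after 72 hr at 37 degree celsius was CellTiter-Glo luminescence.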

For experiment [11], the system named is P94_40. The experiment can be described thus: qHTS profiling for inhibitors of Plasmodium falciparum proliferation (AID 504749). Further: potency means the concentration at half of the fitted maximal effect. The conditions noted are these: P. falciparum in erythrocytes, SYBR Green DNA, 72 h; series mostly up to 28.7 µM. In short, it runs like this: as §2
For experiment [12], the system named is PC15. The experiment is described as above. Particulars: P. falciparum in erythrocytes, SYBR Green DNA, 72 h; series mostly up to 28.7 µM. In short, it runs like this: as §2
Experiment [13] deals with PC26. Described as above. Particulars: P. falciparum in erythrocytes, SYBR Green DNA, 72 h; series mostly up to 28.7 µM. The procedure, abridged:
as §2

In experiment [14] the test system is SC27B. The description is as above. Particulars: P. falciparum in erythrocytes, SYBR Green DNA, 72 h; series mostly up to 28.7 µM. The procedure, abridged: as §2
For experiment [15], the system named is TAB109. Described as above. The conditions noted are these: P. falciparum in erythrocytes, SYBR Green DNA, 72 h; series mostly up to 28.7 µM. In short, it runs like this:
as §2

The test system of experiment [16] is TAB113. The description is as above. Particulars: P. falciparum in erythrocytes, SYBR Green DNA, 72 h; series mostly up to 28.7 µM. In short, it runs like this: as §2
Experiment [17] concerns HEK293. The experiment can be described thus: Cytotoxic Profiling of Annotated Libraries Using Quantitative High-Throughput Screening (AID 1296008). Further: potency means the concentration at half of the fitted maximal effect. On max response: on the % scale 0 is the no-effect control and ±100 the full control effect. Particulars: Five cell lines viability, CellTiter-Glo ATP luminescence, 48-72 h; max response: active compounds read low. In short, it runs like this: as §1
For experiment [18], the system named is HB3. The experiment can be described thus: qHTS profiling for inhibitors of Plasmodium falciparum proliferation (AID 504749). Further: potency means the concentration at half of the fitted maximal effect. Particulars: P. falciparum in erythrocytes, SYBR Green DNA, 72 h; series mostly up to 28.7 µM. The procedure, abridged:
as §2

In experiment [19] the test system is JCK. The experiment is described as above. Particulars: P. falciparum in erythrocytes, SYBR Green DNA, 72 h; series mostly up to 28.7 µM. In short, it runs like this:
as §2
Further: nearly all actives have a fitted effect of over 60% in size.

Consider `CCOC(=O)N1CCC(n2c(=O)[nH]c3cc(Cl)ccc32)CC1`, for which the max response in experiment [1] was -12.1%; in experiment [2], 3.06%.

Regarding `CN1CCCN(C(c2ccccc2)c2ccc(Cl)cc2)CC1` (stereo not given), the Potency in [3] is 8.91 µM (active); in experiment [4], 10 µM (active); in [5] it was 7.08 µM (active); in experiment [6], 5.62 µM (active); in experiment [7] it was 5.01 µM (active); in experiment [8], 7.94 µM (active). Besides, in experiment [9], the max response was 0.505%.

As to `CCCC(=O)O[C@]1(C(=O)CC)CC[C@H]2[C@@H]3CCC4=CC(=O)CC[C@]4(C)[C@H]3[C@@H](O)C[C@@]21C`, the max response in [1] is -13.1%; in experiment [2], -5.79%.

For `COc1ccc(-n2nc(CCC(=O)N(C)O)cc2-c2ccc(Cl)cc2)cc1`, the molecule was classed as inactive in experiment [1] and in experiment [10].

Turning to `Clc1ccc2c(c1)N=C(N1CCNCC1)c1ccccc1N2`, in experiment [1], the max response is 2.45%.

Consider `CN=C(N)NC(=O)Nc1c(C)cccc1C`, for which, in experiment [10], the molecule was classed as inactive.

With `CC(C)C[C@H](NC(=O)CNC(=O)[C@H](Cc1ccc(O)cc1)NC(=O)[C@H](CO)NC(=O)[C@H](Cc1c[nH]c2ccccc12)NC(=O)[C@H](Cc1cnc[nH]1)NC(=O)[C@@H]1CCC(=O)N1)C(=O)N[C@@H](CCCN=C(N)N)C(=O)N1CCC[C@H]1C(=O)NCC(N)=O` (stereo in doubt), the max response in [9] was -12.3%.

For the molecule `O=C(OCC(O)CO)c1ccccc1Nc1ccnc2c(C(F)(F)F)cccc12` (stereo not given), the max response in [1] is -6.27%; in [2], -7.27%.

Take `Cc1cccc(N(C)C(=S)Oc2ccc3c(c2)CCC3)c1`: the max response in experiment [1] is -7.13%; in [9], -1.52%; in [2], -6.52%.

Regarding `COC(=O)C1=C(C)NC(COC(N)=O)=C(C(=O)OC(C)C)C1c1cccc(Cl)c1Cl` (stereo not given), the max response in experiment [9] was 2.72%. For the same molecule, the Potency in experiment [2] was 15 µM (active).

As to `CN1CCCN=C1/C=C/c1cccs1`, the outcome in [10] was inactive.

For the molecule `CCCCC/C=C\C/C=C\CCCCCCCC(=O)NC(C)c1ccccc1` (stereo not given), the max response was -11.3% in experiment [1], -8.18% in experiment [9] and -26.3% in experiment [2].

Take `Nc1nc2ccccc2n1Cc1ccc(F)cc1`: the molecule was called inactive in [1], in experiment [2] and in experiment [10].

As to `CCC[C@H](N[C@@H](C)C(=O)N1[C@H](C(=O)O)C[C@@H]2CCCC[C@@H]21)C(=O)OCC`, the max response was 1.07% in experiment [1] and -9.35% in [2].

As for `COc1c(C)c2c(c(O)c1C/C=C(\C)CCC(=O)OCCN1CCOCC1)C(=O)OC2`, in experiment [1], the max response is -40.9%.

Regarding `O=C(CCC1CCN(Cc2ccccc2)CC1)c1ccc2c(c1)NCCCC2`, the max response in experiment [1] was 2.9%; in experiment [9], -12.9%.

In the case of `CCCc1c2oc(C(=O)O)cc(=O)c2cc2c(=O)cc(C(=O)O)n(CC)c12`, in experiment [10], the call was inactive.

For the molecule `CCCCCCCCCCCCCCCC[N+](C)(C)Cc1ccccc1`, the Potency in experiment [3] is 2.82 µM (active); in experiment [4], 14.1 µM (active); in experiment [5], 1.12 µM (active); in experiment [11], 1.58 µM (active); in [6], 5.62 µM (active); in experiment [12], 7.94 µM (active). The Potency in [13] was 9.53 µM (active); in [7], 10 µM (active); in experiment [14] it was 1 µM (active); in experiment [15], 3.98 µM (active); in experiment [16], 14.1 µM (active); in experiment [8], 12.6 µM (active). Besides, the Potency in experiment [17] was 5.31 µM (active); in [2], 11.9 µM (active).

`NC(N)=NCCCCN=C(N)N`: the max response in experiment [9] is -9.65%.

`C[C@H](N)C(=O)N[C@@H](C)C(=O)NC1[C@H]2CN(c3nc4c(cc3F)c(=O)c(C(=O)O)cn4-c3ccc(F)cc3F)C[C@@H]12` (stereo not given in full): the max response in experiment [1] was 0.555%.

On to `C[C@H]1C[C@H]2[C@@H]3CCC4=CC(=O)C=C[C@]4(C)[C@H]3C(=O)C[C@]2(C)[C@@]1(O)C(=O)CO`, for which the max response in experiment [1] was -5.83%. In addition, the molecule was called inactive in experiment [2].

For the molecule `CN1CCC(N(Cc2cccs2)c2ccccc2)CC1`, the max response in experiment [1] was -4.44%; in experiment [9], -11.3%; in experiment [2], -5.48%.

Regarding `COc1cccc2c1[C@@H]1CN(CCCCn3c(=O)[nH]c4c(sc5ncc(-c6ccccc6)nc54)c3=O)C[C@@H]1CO2`, the max response in [9] was 2.96%.

On to `COC(=O)c1cc(Cl)ccc1NS(=O)(=O)C(F)(F)F`, for which the max response in experiment [1] is -18%; in experiment [2], -7.02%.

As to `COc1ccc(OC(=O)N(CC(=O)O)Cc2ccc(OCCc3nc(-c4ccccc4)oc3C)cc2)cc1`, the max response was -6.17% in experiment [1] and 0.554% in experiment [2].

Turning to `O=C(Nc1ccc(Cl)cc1)Nc1ccc(Cl)c(Cl)c1`, the Potency in experiment [18] is 11.2 µM (active); in [3], 0.631 µM (active); in experiment [19] it was 10 µM (active); in experiment [4] it was 2 µM (active); in experiment [5] it was 3.55 µM (active); in experiment [11], 2.82 µM (active). The Potency was 2.24 µM (active) in [6]; 2.51 µM (active) in [12]; 1.51 µM (active) in experiment [13]; 2.24 µM (active) in experiment [7]; 2.24 µM (active) in experiment [14]; 3.55 µM (active) in experiment [15]. Further, the Potency in experiment [16] was 2.24 µM (active); in experiment [8], 1.78 µM (active); in experiment [17], 7.5 µM (active).

Turning to `C[N+](C)(C)CCO`, the max response in experiment [9] is -9.9% and -0.543%.

For `CN1CCC(Nc2ncc3ncnc(Nc4ccc(F)c(Cl)c4)c3n2)CC1`, the Potency was 6.31 µM (active) in experiment [3]; 7.94 µM (active) in experiment [19]; 10 µM (active) in experiment [4]; 7.08 µM (active) in experiment [5]; 8.91 µM (active) in [11]; 11.2 µM (active) in [15]. Besides, the Potency in [8] is 11.2 µM (active); in experiment [1] it was 0.237 µM (active). Also, the max response in experiment [9] was -0.0832%.

As to `CC(CC1c2ccccc2CCc2ccccc21)CN(C)C` (stereo not given), the max response in experiment [1] was 1.42%.

As for `O=S(=O)(O)c1ccc2nc(-c3ccccc3)[nH]c2c1`, the Potency result in experiment [18], in experiment [3], in [19], in experiment [4], in experiment [5] and in experiment [11] was “inactive” throughout. Besides, the Potency result in [6], in [12], in [13], in experiment [7], in experiment [14] and in experiment [15] was “inactive” throughout. The Potency result in [16] and in [8] was “inactive” in each case. The max response in [1] was -12.3%.

In the case of `C/C(=C(/OCCOc1ccc(Cl)cc1)c1ccc(Cl)cc1Cl)n1ccnc1`, the max response in [2] is -25.5%.

Turning to `O=[N+]([O-])c1ccc(O)c2ncccc12`, the Potency in [3] is 12.6 µM (active); in [8], 14.1 µM (active); in experiment [17], 8.41 µM (active); in [2], 15 µM (active). Also, the Potency entry in experiment [6], in experiment [12], in [13] and in [7] was “inactive” in each case.

As to `N#C/C(=C1/SC[C@@H](c2ccc(Cl)cc2Cl)S1)n1ccnc1`, the max response in [1] is -0.746%; in [9], -3.46% and -14.6% and -17.3%; in [2], -5.57%.
